Measured values as given in PubChem BioAssay AID1345085 (National Center for Advancing Translational Sciences (NCATS), 2018).
Results filed as inconclusive are left out. Calls of active or inactive are those of the source. The call rests on the fitted dose curve; in most records, active means well fitted cell-killing curve with a large enough effect; inconclusive means small, poorly fitted or top-dose-only effect, or effect the other way; inactive means no such curve, though single readings can be large or run the other way. *1 amine or outer side, *2 acyl side, *3 side chain or, on linkers, in order; H or OH if unused. Where a SMILES comes first, the peptide text is derived from it. Bridges are numbered along the chain shown (N, C = ends). Roman numbers before positions name the chains, in order. [ ]: non-standard residue; d: D form. Actinocin(9to1) = Cc1c2oc3c(C)ccc(C(=O)[*:1])c3nc-2c(C(=O)[*:2])c(N)c1=O; NMeV = CN[C@H](C(=O)O)C(C)C; Sar = CNCC(=O)O

Tested on: CAOV3
Test: Confirmatory qHTS for gynecologic anti-cancer compounds from libraries of approved drugs and bioactive compounds; further: nearly all actives have a fitted effect of over 55% in size
Details: gynecologic cancer cell panel viability, ATPlite luminescence, 48 h; series mostly up to 57.6 µM; activity change, negative = viability loss: at the top concentration
Summary of the method: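 1,000 cells/well; 16 h pre-incubation 37 C, 5% CO2; pin-transferred cpd in DMSO, 11 conc (1:3), 57.5 uM–0.977 nM; 48 h; ATPlite, 15 min RT; luminescence → IC50.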
On the % scale 0 is the no-effect control and ±100 the full control effect; potency means the concentration at half of the fitted maximal effect.

Row | Compound | activity change, negative = viability loss | Potency
1 | CC(C)c1nn(-c2c(Cl)cccc2Cl)c2nc(Cc3ccc(OCCO)cc3)[nH]c(=O)c12 | -3.9% (inactive) | –
2 | Cc1cc(C(=O)N2CCN(c3cccc(Cl)c3)CC2)n(-c2ccccc2)n1 | 9.33% (inactive) | –
3 | NC(=O)Nc1cc(-c2cccc(F)c2)sc1C(=O)NC1CCCNC1 (centres undefined) | – | 1.22 µM (active)
4 | Nc1ncn([C@@H]2O[C@H](CO)[C@@H](O)[C@H]2O)c(=O)n1 | 1.76% (inactive) | –
5 | O=C(c1ccc(/C=C/c2n[nH]c3ccccc23)cc1)N1CCNCC1 | – | 19.3 µM (active)
6 | CC(C)C[C@H](NC(=O)[C@@H](NC(=O)c1cccc(-c2ccccc2)n1)[C@@H](C)O)B(O)O | – | 0.172 µM (active)
7 | CN(C)CCC(CSc1ccccc1)Nc1ccc(S(=O)(=O)NC(=O)c2ccc(N3CCN(Cc4ccccc4-c4ccc(Cl)cc4)CC3)cc2)cc1[N+](=O)[O-] (centres undefined) | – | 9.68 µM (active)
8 | CC(C)C[C@H](NC(=O)[C@H](Cc1ccccc1)NC(=O)c1cnccn1)B(O)O | – | 0.0769 µM (active)
9 | CC(C)Oc1ccc2c(=O)c(-c3ccccc3)coc2c1 | – | 15.3 µM (active)
10 | c1nc2nc(Nc3ccc(N4CCOCC4)cc3)nc(NC3CCCCC3)c2[nH]1 | – | 4.73 µM (active)
11 | CCC1C(=O)N(C)c2cnc(Nc3ccc(C(=O)NC4CCN(C)CC4)cc3OC)nc2N1C1CCCC1 (centres undefined) | – | 4.85 µM (active)
12 | C[C@@]1(C(=O)Nc2ccc(F)nc2)CCCN1c1nc(Nc2cc(C3CC3)[nH]n2)c2cccn2n1 | – | 12.2 µM (active)
13 | CCC1C(=O)N(C)c2cnc(Nc3ccc(C(=O)NC4CCC(N5CCN(CC6CC6)CC5)CC4)cc3OC)nc2N1C(C)C (centres undefined) | – | 2.17 µM (active)
14 | CS(=O)(=O)c1ccc(-c2cnc(N)c(C(=O)Nc3ccccc3)n2)cc1 | -10.9% (inactive) | –
15 | CCCCc1nc2cc(/C=C/C(=O)NO)ccc2n1CCN(CC)CC | – | 4.85 µM (active)
16 | CCN1C[C@H](C)n2c(c(O)c3c(=O)n(Cc4ccc(F)c(Cl)c4)nc(C(=O)NC)c32)C1=O | 18.8% (inactive) | –
17 | Cc1cnc(Nc2ccc(CN3CCOCC3)cc2)nc1Nc1cccc(S(=O)(=O)NC(C)(C)C)c1 | – | 3.85 µM (active)

Row | Compound | activity change, negative = viability loss | Potency
18 | COc1ccc2c(c1)c(CC(=O)O)c(C)n2C(=O)c1ccc(Cl)cc1 | 11.3% (inactive) | –
19 | Nc1ccn([C@@H]2O[C@H](CO)[C@@H](O)C2(F)F)c(=O)n1 | – | 0.217 µM (active)
20 | Cn1cnc2c(F)c(Nc3ccc(Br)cc3F)c(C(=O)NOCCO)cc21 | 9.19% (inactive) | –
21 | CC[C@@]1(O)C(=O)OCc2c1cc1n(c2=O)Cc2c-1nc1ccccc1c2/C=N/OC(C)(C)C | – | 0.0968 µM (active)
22 | CN(c1nccc(=O)[nH]1)C1CCN(c2nc3ccccc3n2Cc2ccc(F)cc2)CC1 | 3.5% (inactive) | –
23 | CNC1CCC(N(Cc2cccc(-c3ccncc3)c2)C(=O)c2sc3ccccc3c2Cl)CC1 (centres undefined) | – | 27.3 µM (active)
24 | Cc1ccc(C(=O)Nc2cccc(C(F)(F)F)c2)cc1-c1ccc2nc(NCCN3CCOCC3)ncc2c1 | – | 24.3 µM (active)
25 | C=CC(=O)Nc1cc2c(Nc3ccc(F)c(Cl)c3)ncnc2cc1OCCCN1CCOCC1 | – | 27.3 µM (active)
26 | Oc1cn2c(n1)Nc1ccc(Cl)c(Cl)c1C2 | -15.5% [at 19.5 µM] (inactive) | –
27 | CC(=O)OC12COC1CC(O)C1(C)C(=O)C(O)C3=C(C)C(OC(=O)C(O)C(NC(=O)OC(C)(C)C)c4ccccc4)CC(O)(C(OC(=O)c4ccccc4)C21)C3(C)C (centres undefined) | 17.5% (inactive) | –
28 | Cc1c2oc3c(C)ccc(C(=O)N[C@@H]4C(=O)N[C@H](C(C)C)C(=O)N5CCC[C@H]5C(=O)N(C)CC(=O)N(C)[C@@H](C(C)C)C(=O)O[C@@H]4C)c3nc-2c(C(=O)N[C@@H]2C(=O)N[C@H](C(C)C)C(=O)N3CCC[C@H]3C(=O)N(C)CC(=O)N(C)[C@@H](C(C)C)C(=O)O[C@@H]2C)c(N)c1=O (I: T[dV]P[Sar][NMeV] / II: T[dV]P[Sar][NMeV]; ester I:1-I:C, II:1-II:C; linker I:N-II:N via Actinocin(9to1)) | – | 0.344 µM (active)
29 | CCS(=O)(=O)N1CCN(c2ccc(Nc3ncc(C(N)=O)c(NC4CC4)n3)cc2)CC1 | – | 6.85 µM (active)
30 | O=C1NC(=O)C(c2cnc3ccccn23)=C1c1cn2c3c(cccc13)CN(C(=O)N1CCOCC1)CC2 | 0.779% (inactive) | –
31 | S=c1nc[nH]c2nc[nH]c12 | – | 0.769 µM (active)
32 | O=C(Nc1cn[nH]c1-c1nc2ccc(CN3CCOCC3)cc2[nH]1)NC1CC1 | – | 0.122 µM (active)
33 | O=C1c2c(O)ccc(O)c2C(=O)c2c(NCCNCCO)ccc(NCCNCCO)c21 | – | 3.85 µM (active)
34 | COc1ccccc1N1CCN(CC(O)COc2cccc3ccccc23)CC1 (centres undefined) | -3.71% (inactive) | –
